Compounds with a hit are over-represented: about 3% of the library has one in this group of screens.
ClpP mod: qHTS Assay for Activators of ClpP; ATP-dependent Clp protease proteolytic subunit (Bacillus subtilis (strain 168)), P80244; purified B. subtilis ClpP, FRET peptide cleavage, 20 min; Potency, µM (highest dose often 57.5 µM); actives 1.9% (n = 340,000); active means well fitted falling curve with a large enough effect; inconclusive means small, poorly fitted or top-dose-only effect; inactive means no such curve, though single readings can be large or run the other way; further: the source files actives as falling curves though it sought activators and does not explain the sign; nearly all actives have a fitted effect of over 65% in size
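ClpP 10 microg/mL final, pH 8 Tris/KCl buffer with BSA, glycerol, Tween-20; compound pinned in; FRET-FV substrate; RT 20 min; Ex320/Em430; ΔFRET vs ADEP 5.8 microM, DMSO, no enzyme.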
Chronic BCR inh: qHTS Assay to Find Inhibitors of Chronic Active B-Cell Receptor Signaling. ABC-DLBCL IkBa-CBG/CBR reporter, luminescence ratio, 4 h. Potency, µM (doses to about 46.1 µM), actives largely listed as inhibitors. actives 0.05% (n = 340,000); active means well fitted inhibition curve with a large enough effect in the signal ratio, with a control signal flat, not every such curve was filed as active; inconclusive means small, poorly fitted or top-dose-only effect, or effect the other way, or a change in a side signal; the % refers to the signal ratio
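TMD8 ABC-DLBCL cells carrying doxycycline-inducible green luciferase fused to IkappaBalpha plus unfused red luciferase were exposed to compounds (up to 46 uM) for 4 hrs at 37C. Activity came from the overlap-corrected green/red luminescence ratio.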
KCNH2 3.1 block: qHTS for Inhibitors of KCHN2 3.1: Mutant qHTS | actives 0.95% (n = 340,000) | Potassium voltage-gated channel subfamily H member 2, brain isoform KCNH2 3.1 (human) | U2OS KCNH2 3.1, thallium flux FluxOr; stronger effect = lower value | activity change, % (tested at about 1.8 µM) | AID 720553, 2013;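 active means maximum activity change below -70%; inconclusive means maximum activity change from -70% to -50%; inactive means maximum activity change above -50%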;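 further: thallium influx rate constant from kinetic fluorescence after stimulation buffer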
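U2OS cells transduced with KCNH2 3.1 mutant virus (1.77 x 10^8 /mL, 4 h), plated overnight at 37 C, loaded 45 min with FluxOr dye plus Red40 quencher. Thallium flux rate constant from kinetic reads after stimulation buffer, normalised to controls.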
LDHA block: qHTS assay for inhibitors of human lactate dehydrogenase; L-lactate dehydrogenase A chain (Homo sapiens), P00338; purified LDHA, NADH/diaphorase-resazurin fluorescence; stronger effect = lower value; activity change, % (values are at about 110 or 230 µM); actives 0.15% (n = 480,000); in the data active means activity change below about -30%; inconclusive means mostly about -25% to -30%
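Human LDH5 at 2 nM final in Tris HCl pH 7.4 with 0.06 mM NADH and 0.2 mM pyruvate, reacted 5 minutes at room temperature. Remaining NADH coupled via diaphorase/resazurin; resorufin fluorescence read at 0 and 20 minutes, normalized to enzyme-free and DMSO wells.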
KCNH2 WT inh: qHTS for Inhibitors of KCHN2 3.1: Wildtype qHTS; AID 720551, 2013; U2OS, BacMam KCNH2, thallium flux FluxOr; stronger effect = lower value; activity change, % at 1.84 µM; actives 0.37% (n = 340,000); Voltage-gated inwardly rectifying potassium channel KCNH2 (Homo sapiens), Q12809;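 active means maximum activity change below -70%; inconclusive means maximum activity change between -70% and -50%; inactive means maximum activity change above -50%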
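U2OS cells were transduced with wild-type KCNH2 virus (2.03 x 10^8 / mL) for 4 h at room temperature, then cultured overnight at 37 C. Thallium flux was read with FluxOr dye. Rate constants were normalized to DMSO controls.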
ALOX12 inh: Primary qHTS assay for inhibitors of human arachidonate 12S-lipoxygenase (ALOX12): Round 2. Potency, µM (top dose mostly 108 µM), actives largely listed as inhibitors. purified 12hLO, xylenol orange hydroperoxide absorbance. Polyunsaturated fatty acid lipoxygenase ALOX12 (Homo sapiens), P18054. actives 1.1% (n = 580,000); active means well fitted inhibition curve with a large enough effect; inconclusive means small, poorly fitted or top-dose-only effect, or another doubt; inactive means no such curve, though single readings can be large or run the other way
Target sequence (P18054 whole entry, looked up): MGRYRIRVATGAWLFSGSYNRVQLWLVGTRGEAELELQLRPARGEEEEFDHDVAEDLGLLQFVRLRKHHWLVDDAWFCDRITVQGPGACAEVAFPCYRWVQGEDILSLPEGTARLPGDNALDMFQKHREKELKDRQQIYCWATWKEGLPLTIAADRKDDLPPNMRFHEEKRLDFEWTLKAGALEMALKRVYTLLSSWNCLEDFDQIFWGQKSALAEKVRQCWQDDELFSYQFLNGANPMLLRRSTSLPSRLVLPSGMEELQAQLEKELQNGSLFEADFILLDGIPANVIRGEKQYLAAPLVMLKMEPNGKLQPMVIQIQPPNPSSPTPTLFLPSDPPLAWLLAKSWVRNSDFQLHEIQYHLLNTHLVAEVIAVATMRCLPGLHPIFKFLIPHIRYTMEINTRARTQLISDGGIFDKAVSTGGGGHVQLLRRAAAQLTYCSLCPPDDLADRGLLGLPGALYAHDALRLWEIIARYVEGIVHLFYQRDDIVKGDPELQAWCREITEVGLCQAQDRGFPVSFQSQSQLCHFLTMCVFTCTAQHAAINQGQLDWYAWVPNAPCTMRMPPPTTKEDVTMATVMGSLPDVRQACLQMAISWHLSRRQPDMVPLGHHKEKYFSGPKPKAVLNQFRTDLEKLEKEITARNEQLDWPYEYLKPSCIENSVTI
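Hydroperoxide product was detected by ferrous iron/xylenol orange as the 573 to 405 nm absorbance ratio. Arachidonic acid at 40 uM (final) was turned over for 30 min at room temperature by 150 nM human 12hLO, pH 7.0 Hepes buffer, after 15 min compound preincubation.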
Numbers stand for hits; . = inactive; ? = inconclusive; / = no result shown.

SMILES | ClpP mod | Chronic BCR inh | KCNH2 3.1 block | LDHA block | KCNH2 WT inh | ALOX12 inh
C=CCOC(=O)/C(=C/c1cccc2ccccc12)NC(=O)c1ccccc1 | . | . | . | . | -275 | .
COc1ccc(CCn2c(N)c(C(=O)NCc3ccco3)c3nc4ccccc4nc32)cc1 | 32µM | ? | . | . | . | ?
COC1=C/C(=C/c2c(N)n3nc(-c4ccc(C)cc4)sc3nc2=O)C=CC1=O | / | ? | . | -30 | . | ?
COc1ccc(-c2cnc3c(c2)CCC3(C#N)C#N)cc1 | 15.8µM | ? | . | . | . | .
C[n+]1cn(CC(O)COCc2ccccc2)c2ccccc21 (centres undefined) | . | . | . | ? | . | 40µM
Cn1c(SCC(=O)Nc2ccccc2Oc2ccccc2)nnc1C1CC1 | . | ? | . | . | -110 | .
Cc1nnnn1-c1cccc(C(=O)N[C@H]2C[C@@H]3OCC[C@H]23)c1 | / | / | / | / | / | .
Cc1onc(-c2ccccc2)c1C(=O)N1CCCC2(CCOC2)C1 (centres undefined) | / | / | / | / | / | .
Cc1ccc(CN(CCc2ccccc2)C(=O)CCl)s1 | / | / | / | . | / | ?
COc1ccc2oc(C(=O)OCC(=O)NC3CCCCC3)c(C)c2c1 | 15.8µM | . | . | . | . | .
C(=C\c1nc(N2CCCCCC2)c2ccccc2n1)/c1ccccc1 | 32µM | . | ? | . | . | .
C=C(C)CN(CC)C(=O)CN1CCC(C(=O)NCCCO)CC1 | / | / | / | . | / | .
CC1(C)Cc2nc3sc4c(N(CCO)CCO)nnnc4c3cc2CO1 | . | . | . | . | . | .
CC1CCCCN1CC(=O)Nc1ccc(Oc2ccccc2)cc1 (centres undefined) | . | ? | -88.6 | . | . | .
Cc1nn(CC(=O)N2CCc3ccccc32)c(C)c1S(=O)(=O)NC(C)(C)C | . | ? | . | . | -282.9 | .
O=C(CNC(=O)c1cc2c(n(-c3ccccc3)c1=O)CCCC2=O)c1ccccc1 | 28µM | ? | . | . | . | .
CCCS(=O)(=O)c1nc(S(=O)(=O)c2ccc(C)cc2)c(NC(C)CC)s1 (centres undefined) | / | / | / | . | / | .
COc1cc2ncnc(NCc3cc(F)ccc3F)c2cc1OC | . | . | . | . | . | .
Cc1cccc(NC(=O)Cn2c(-c3ccccc3)nc(C)cc2=O)c1 | / | / | / | / | / | .
O=C(CSc1nc(-c2cccs2)cc(C(F)(F)F)n1)NCc1ccccc1 | 35µM | . | . | . | . | .
CC1(C(=O)Nc2cccc3cccnc23)CCN1Cc1cccc2c1OCO2 (centres undefined) | 31.6µM | / | / | . | / | .
CC(=O)Nc1ccc(NC(=O)C(C)OC(=O)c2ccc(S(=O)(=O)N3CCCCC3)cc2)cc1 (centres undefined) | / | . | . | . | . | ?
Cc1c(C(=O)Nc2ccc3oc(-c4cccc(F)c4)nc3c2)cccc1[N+](=O)[O-] | / | / | / | . | / | ?
O=C(NCCN1CCN(c2ccccc2F)CC1)c1cccn2c(=O)c3ccccc3nc12 | . | . | -79 | . | . | .
O=C(Cn1cc(Br)c(=O)[nH]c1=O)N1CCC(C(=O)N2CCCCC2)CC1 | / | / | / | . | / | .
O=C(c1ccc(Cl)c(S(=O)(=O)N2CCOCC2)c1)N1CCOCC1 | 32µM | . | . | . | . | .
Cc1cc(C)c(NC(=O)C2=Cc3sc4c(c3CS2)CCCC4)c(C)c1 | / | / | / | . | / | 28µM
CCn1c(SCC(N)=O)nc2cc(S(=O)(=O)N3CCOCC3)ccc21 | / | . | . | . | . | .

High-throughput results from PubChem BioAssay.
